Data from ChEMBL document CHEMBL4888484, “Replenishing the malaria drug discovery pipeline: Screening and hit evaluation of the MMV Hit Generation Library 1 (HGL1) against asexual blood stage Plasmodium falciparum ,using a nano luciferase reporter read-out” (2022).
Among all 4,800 compounds or so, about 420 (8.8%) showed an effect of 50% or more. This is one part of a sample in which strong results are shown more often than they occur.

tested on: Plasmodium falciparum; assay: Confirmatory screen in NF54 nanoGlo assay, in single point, at 2uM, 72h; format: functional, Erythrocyte; conditions: timepoint 72 hour

| Compound | % Inhibition |
| --- | --- |
| Cc1cc(C)n(-c2c(C)[nH]c3ccccc23)n1 | -7% |
| COc1ccc(CC[C@](C)(O)c2cc(C(N)=O)no2)cc1 | -9% |
| Cc1cnc(C2CCC2)n1CCNS(=O)(=O)c1ccccc1 | -4% |
| Cc1ccc(C(=O)Nc2noc(-c3ccc(C)cc3)c2-c2ccccc2Cl)cc1 | -11% |
| Cc1cc(C)c2ccc3ccccc3c2n1 | -4% |
| CNC(=O)c1cc(NS(=O)(=O)N2CCCCCC2)ccc1F | -8% |
| CCn1cc(Cl)c(C(=O)N2CCN(C(=O)c3ccco3)CC2)n1 | -11% |
| COc1cc2c(cc1OC)[C@@H](NC(=O)c1cnc(C3(C)OCCO3)s1)CCCC2 | 50% |
| Cc1ccc(Cc2nc(N3CCCN(C(=O)c4ccc(C)cc4)CC3)c3cnn(-c4ccccc4)c3n2)cc1 | 3% |
| CC(C)c1ncsc1C(=O)NC(C)(C)C(=O)NCC1CCCC1 | -13% |
| Oc1cc(CC[C@H]2CCCCN2)cc(-c2cnc3ccccc3n2)c1 | 73% |
| Cc1cccc(NC(=O)c2cc(C)nc3c2c(C)nn3-c2ccc(F)cc2)c1 | -2% |
| CCCN1C(=O)c2ccccc2N2C(=O)CC[C@@]12C(=O)Nc1ccccc1 | 91% |
| O=C(CCn1nc(-c2ccc3c(c2)OCO3)ccc1=O)NC1CCCCC1 | -10% |
| COc1ccccc1[C@H]1CC(O)=Nc2c1ncn2-c1cc(F)ccc1F | -3% |
| COc1ccc(C2CC(c3ccccc3)N(C(C)=O)c3ncnn32)cc1 (stereo not drawn) | -9% |
| CC1CC(C)(C)CCC1NC(=O)NC1CCN(C)C1=O (stereo not drawn) | -4% |
| COc1ccc(C(=O)Nc2ccc3c(c2)C(=O)Nc2cccnc2O3)cc1OC | 46% |
| O=C(N[C@H](c1ccccc1)C1CC1)N1CCN(S(=O)(=O)c2cccc(F)c2)CC1 | 4% |
| CCCc1noc([C@H](C)OC(=O)c2cc[nH]n2)n1 | -7% |
| Cc1cc(C)n(-c2nnc(-c3ccccc3)c(-c3ccccc3)n2)n1 | 2% |

| Compound | % Inhibition |
| --- | --- |
| Cc1cc(C)c(S(=O)(=O)N2CCC(C)(C(=O)NCc3ccc4c(c3)OCO4)CC2)cc1C | 3% |
| COc1ccc(-n2nc(C)c(Cc3ccc(Cl)cc3)c2O)cc1 | 0% |
| COCc1c(Br)c(C)nc(O)c1C#N | -8% |
| COc1cc(CNCc2cccs2)ccc1OCc1ccccc1C | -7% |
| COc1ccc(F)c(NC(=O)N(CCO)C(C)C)c1 | 5% |
| COc1cccc(C2=NS(=O)(=O)N(C)C(C(=O)N3CCC(C(N)=O)CC3)=C2)c1 | 20% |
| Cc1cc(-c2ccco2)cc(Cl)c1N | -1% |
| Cc1sc2nc(-c3ccccn3)nc(NCC(=O)N3CCC(O)CC3)c2c1-c1ccccc1 | 23% |
| COc1ccccc1[C@H]1CC(O)=Nc2c1ncn2-c1cc(F)cc(F)c1 | -4% |
| CC(C)c1cc(C(=O)N2CC3CC4CC3C2C4O)n[nH]1 (stereo not drawn) | 1% |
| Cc1c(S(=O)(=O)N2CCC[C@H](C(=O)NC3CC3)C2)cnn1C | -4% |
| CN1CCCN(c2ccnc3ccsc23)CC1 | 2% |
| Cc1nsc(N[C@@H]2C=C[C@H](CO)C2)n1 | -3% |
| O=C(Cn1c(Cc2ccc(Cl)cc2)nc2ccccc21)Nc1ccccc1 | 14% |
| Cc1c(C(=O)c2ccc(Cl)c(Cl)c2)sc2nc3cc(F)c(F)cc3n12 | -11% |
| CC(C)(C)c1ccc(-c2ccc(C(=O)NCC3(O)CCOCC3)o2)cc1 | 0% |
| CC(=O)Nc1ccccc1CC(c1c[nH]c2ccccc12)c1c[nH]c2ccccc12 | 0% |
| CN1CCC[C@H](C(=O)Nc2nc(C3CC3)cs2)C1 | -12% |
| CC(C)c1nc(C2CN(C(=O)Nc3ccc(F)c(Cl)c3)C2)n(C)n1 | 4% |
| CCOC(=O)N1CCc2c(nc(-c3ccc(C)cc3)n(CC(=O)Nc3ccc(C(C)C)cc3)c2=O)C1 | -16% |
| COc1ccc(S(=O)(=O)N2CCN(C(=O)N(C)C)[C@@H]2c2ccccc2)cc1 | 0% |

| Compound | % Inhibition |
| --- | --- |
| Cn1c(-c2ccc(Cl)c(Cl)c2)c[n+](CC(=O)c2ccc(-c3ccccc3)cc2)c1N | 6% |
| Cc1cc(C(=O)Nc2ccc3ccccc3c2)co1 | -5% |
| Cc1cc(-c2ccccc2)nc(O)c1S(C)(=O)=O | -3% |
| COCCCn1c(NS(=O)(=O)c2ccc3ccccc3c2)c(S(=O)(=O)c2ccc(C)cc2)c2nc3ccccc3nc21 | 56% |
| CCCN1C(=O)c2ccccc2N2C(=O)CC[C@@]12C(=O)Nc1ccc(OC)cc1 | 92% |
| O=C(CCn1nc(-c2cccc(Cl)c2)ccc1=O)NCc1ccc(F)cc1F | -2% |
| COc1cc(OC)cc(C2(O)CCN(C(=O)CCc3ccccc3F)CC2)c1 | -10% |
| O=C(Nc1ccc(N2CCOCC2)cc1)Nc1ccc(F)cc1F | 1% |
| COc1cc(OC)nc(-n2nc(C)cc2C(=O)Nc2ccc(Cl)cc2)n1 | 10% |
| COc1ccc(O)c([C@H]2Nc3ccccc3-n3c(-c4ccc(C)cc4)c4c(=O)n(C)c(=O)n(C)c4c32)c1 | 25% |
| Cc1ccc(S(=O)(=O)N2CCN(S(C)(=O)=O)C2)cc1 | 0% |
| COc1ccc([C@H](CNC(=O)c2ccccc2)N2CCC(c3ccccc3)=N2)cc1 | -3% |
| Cc1cccc(NC(=O)CS(=O)(=O)Cc2cc(Cl)cc3c2OCOC3)c1C | -10% |
| Cc1csc(NC(=O)[C@]2(C)Oc3ccccc3NC2=O)n1 | 0% |
| CN(Cc1nccn1C)C(=O)c1cc2ccccc2[nH]1 | 5% |
| COc1cccc([C@H]2CC(=O)Nc3c2cnn3C)c1 | -8% |
| CC1CCCC(C)N1C(=O)CN(C)c1cccc2cccnc12 (stereo not drawn) | -7% |
| Oc1cc(OCc2ccccc2F)ccc1-c1[nH]ncc1-c1ccccc1 | 75% |
| Cc1nn(CCc2nnc(-c3ccc4c(c3)OCO4)o2)c(C)c1Cl | -3% |
| CCC(=O)N(Cc1ccc(-c2ccc(Cl)cc2)o1)[C@H]1CCS(=O)(=O)C1 | 38% |
| Cc1ccc(NS(=O)(=O)c2ccc(NC(=O)Cc3ccccc3)cc2)cc1C | 2% |
